# Test results published in PubChem BioAssay (NCI).
# The panel holds about 83,000 compounds, 20% with a hit somewhere; the sample as a whole holds those more often.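 For each line, cells grew in 96-well plates with the test compound present at a single concentration for 48 hours.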 Unmarked numbers belong to inactive results. Active and inactive are the calls of the source. The calls were made as follows: active = growth percent below 10; inactive = the rest.
# Legend:
# Experiment in all cases: NCI-60 one-dose screen, 48 h (100 = growth as untreated, 0 = no growth, -100 = all killed)
# Conditions in all cases: 10 µM unless noted
# [1] = test system: SR leukemia
# [2] = test system: RPMI-8226 leukemia
# [3] = test system: OVCAR-8 ovarian
# [4] = test system: OVCAR-5 ovarian
# [5] = test system: OVCAR-4 ovarian
# [6] = test system: SK-OV-3 ovarian
# [7] = test system: IGROV1 ovarian
# [8] = test system: OVCAR-3 ovarian
# [9] = test system: HS 578T breast
# [10] = test system: NCI/ADR-RES ovarian
SMILES,growth [1],growth [2],growth [3],growth [4],growth [5],growth [6],growth [7],growth [8],growth [9],growth [10]
C=CC(=O)N1CCN(c2ccc3nc4c(nc3c2C(F)(F)F)C(=O)c2ncccc2C4=O)CC1,33.2%,-20.2% (active),-9.34% (active),2.97% (active),-96.4% (active),91.1%,-42.6% (active),-15.3% (active),75.8%,47.5%
COc1cc(CNC(=O)C[C@H](C)CCC=C(C)C)ccc1OCc1cn(-c2ccc(Br)cc2)nn1,63.8%,69.3%,47.5%,105%,49.5%,64%,89.9%,105%,73.8%,52.1%
O=C(NN1C(=O)/C(=C/C=C/c2ccc([N+](=O)[O-])o2)SC1=S)c1ccncc1,-24.7% (active),-28.4% (active),-37.2% (active),-98.9% (active),-97.6% (active),-99% (active),-94.9% (active),-100% (active),-11% (active),-4.3% (active)
Nc1cc(-c2c[nH]c3ccc(F)cc23)nc2cc(-c3c[nH]c4ccccc34)nn12,15.4%,-1.51% (active),4.46% (active),1.01% (active),47.8%,18.5%,16.2%,28.8%,20.7%,10.7%
FC(F)(F)CN1CCN(CCn2c(C(F)(F)F)cc3c(Cl)ncnc32)CC1,-54.6% (active),-6.12% (active),8.76% (active),103%,21.5%,71.4%,-80.5% (active),-47.4% (active),47.4%,75.1%
O=C(/C=C1\C(=O)N(Cc2ccccc2)c2ccccc21)c1cc2ccccc2oc1=O,22.5%,98.8%,98%,116%,84.5%,109%,67.4%,38.6%,89.3%,91.3%
O=C(Nc1ccc(-c2ccc3c(c2)NC(=O)/C3=C\c2ccc[nH]2)cc1)Nc1cccc(Cl)c1,6.39% (active),18.2%,-34.5% (active),-68.3% (active),6.87% (active),3.23% (active),-62.2% (active),2.44% (active),21.9%,-37.9% (active)
N#CCc1nnc(NC(=O)c2ccc(-n3c(=O)[nH]c4ccccc4c3=O)cc2)s1,93.4%,111%,100%,96.7%,106%,106%,105%,104%,87.9%,104%
COc1ccc(Nc2ncnc3sc4c(c23)CCN(Cc2ccccc2)C4)cc1,82.9%,62.1%,82.8%,106%,68.4%,102%,80.8%,93.7%,74.8%,76.7%
CN(C)c1nc(NCCNS(=O)(=O)c2ccc(C(=O)/C=C/c3ccc(Cl)cc3)cc2)nc(N2CCOCC2)n1,-12.8% (active),-22.8% (active),12.8%,55.4%,60%,73.9%,-71.2% (active),-9.86% (active),62%,25.5%
COc1ccc2[nH]c(O)c(N=Nc3nc(-c4ccc(Br)cc4)cs3)c2c1,19.3%,16.3%,-23.7% (active),31.4%,-69.6% (active),-35.3% (active),30.6%,-71.3% (active),29.3%,-24.6% (active)
CCCCCCCCc1ccc(C(=O)Nc2ccc(C)cc2C(=O)O)cc1,90%,63.5%,94.1%,109%,99.8%,100%,83.9%,94%,105%,94.1%
CN1C(=O)C2(C(C#N)=C(c3ccc(Cl)cc3)Nc3c2c(-c2ccccc2)nn3-c2ccccc2)c2ccccc21 (stereo not given),29.6%,60.3%,98.5%,96%,96.1%,99.2%,98%,112%,65.3%,78.8%
CCCCCCCCCCCCCCCCCC(=O)Nc1ccc(OC)cc1,97.7%,99.6%,112%,114%,113%,115%,103%,119%,101%,101%
S=C(Nc1ccccc1)Nc1ccc(OCc2nc3ccc(Cl)cc3[nH]2)cc1,25.9%,66.7%,87.7%,109%,78.3%,97.1%,87.9%,84.9%,92%,83.7%
N#CC1=C(c2cccs2)Nc2c(c(-c3ccccc3)nn2-c2ccccc2)C12C(=O)Nc1ccccc12 (stereo not given),1.46% (active),34.5%,24.2%,57.7%,29.2%,28.4%,50.7%,12.7%,4.59% (active),61.6%
O=c1c(-c2nc(-c3ccccc3)c(-c3ccccc3)[nH]2)coc2ccc(F)cc12,63.5%,32.1%,82.6%,96.1%,47.3%,68.2%,62.8%,33.3%,71.6%,51.4%
C/C(=N/O)c1ccc(NC(=O)CSc2nnc(-c3ccc4nc(-c5ccc(Cl)cc5)[nH]c4c3)o2)cc1,24%,54.4%,1.29% (active),118%,101%,117%,102%,84.7%,12.7%,101%
O=CNc1cccc(-n2cnc3cc(-c4ccc(O)cc4)ccc32)c1,33.8%,24.3%,31.6%,68.7%,65.4%,28.4%,44.3%,26.8%,24.4%,12.1%
O=S(=O)(c1nc(-c2ccc(Br)cc2)oc1-c1ccc(Cl)cc1)N1CCCC(O)C1 (stereo not given),37.2%,29.7%,68.4%,87.8%,43%,101%,87.8%,63.1%,82.1%,31.3%
COc1ccc2[nH]c(=O)c(CSc3ccccc3Nc3nccc(-c4ccc(Cl)cc4)n3)cc2c1,-1.58% (active),30.4%,39.5%,84.7%,38.3%,57.7%,55.9%,39.8%,37.1%,34.4%
O=C(Cn1c(-c2ccccc2)nc2ccccc21)N=Nc1c(O)[nH]c2ccc(Cl)cc12,-14.7% (active),20.4%,-26.3% (active),18.5%,-44.4% (active),-6.33% (active),9.94% (active),1.02% (active),-16.2% (active),-43.2% (active)
N/C(=N\c1nc2ccccc2s1)NC(=O)Nc1ccccc1F,20.8%,15.8%,10.6%,31.4%,49.6%,-1.47% (active),37.5%,7.03% (active),7.56% (active),-14.8% (active)
COC(=O)c1c(C(=O)OC)c2c3ccccc3c3ccccc3n2c1C(=O)C(C)(C)C,-17.3% (active),47.2%,90.5%,97.9%,57.6%,122%,96.3%,112%,69.4%,83.3%
Cc1ccc(Cl)cc1NC(=O)N/C(N)=N/c1nc2ccccc2s1,5.59% (active),-7.24% (active),-51.4% (active),-28.7% (active),-34.8% (active),-25.6% (active),-4.38% (active),-67.7% (active),19%,-34.8% (active)
O=C(N=Nc1c(O)[nH]c2ccc(Cl)cc12)c1ccc2nc(-c3ccc(Cl)cc3)[nH]c2c1,10.6%,77.8%,-34.8% (active),36.2%,-3.41% (active),42%,-11.1% (active),-5.16% (active),12.2%,94.7%
CC[C@]12C=CCN3CC[C@@]4(c5ccc(OC)cc5N(C)[C@H]4[C@@](O)(C(=O)OC)[C@@H]1OC(=O)CCCC[P+](c1ccc(F)cc1)(c1ccc(F)cc1)c1ccc(F)cc1)[C@@H]32,28.8%,4.14% (active),20%,49.7%,33.1%,41.4%,-42.8% (active),12.6%,-2.23% (active),105%
